Pf growth 96h = Primary qHTS for delayed death inhibitors of the malarial parasite plastid, 96 hour incubation. P. falciparum luciferase reporter growth, 96 h. actives 6.9% (n = 320,000). AID 504834, 2011. Potency, µM (highest dose often 28.7 µM), usual class: inhibitors
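96 h incubation, 37 C, 5% CO2, of luciferase-reporter P. falciparum-infected RBCs (2% hematocrit, 0.05% parasitemia final) with test compounds; endpoint luminescence.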
Pf growth 48h = Primary qHTS for delayed death inhibitors of the malarial parasite plastid, 48 hour incubation; P. falciparum luciferase growth in erythrocytes, 48 h; Potency, µM (doses to about 28.7 µM), usual class: inhibitors; actives 5.9% (n = 310,000); AID 504832, 2011
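Luciferase-expressing P. falciparum in infected erythrocytes (2% hematocrit, 0.1% parasitemia final) in RPMI 1640/0.5% Albumax were exposed to compound for 48 hours at 37 C, 5% CO2; growth read as luminescence.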
Shiga toxin inh = A qHTS for Small Molecule Inhibitors of Shiga Toxin; Vero cells, Shiga toxin protein synthesis inhibition reporter; inhibition, % at 38.7 µM; actives 9.2% (n = 290,000); in the data active = inhibition mostly above about 28%, no sharp cut-off; inactive = mostly below about 43%
Cycloheximide cs = Cycloheximide Counterscreen for Small Molecule Inhibitors of Shiga Toxin. actives 12% (n = 300,000). max response, %. cell reporter, cycloheximide protein synthesis inhibition counterscreen. AID 2314, 2010; in the data active = max response mostly above about 13%, no sharp cut-off; inactive = mostly below about 14%; also: read at 38.3 µM for the half of the compounds with a filed dose
LmPK inh = qHTS Assay for Inhibitors of Leishmania Mexicana Pyruvate Kinase (LmPK); Q27686; purified LmPK, Kinase-Glo ATP luminescence, 1 h; Potency, µM (top dose mostly 57.5 µM), actives largely listed as inhibitors; actives 0.37% (n = 290,000)
Target sequence (Q27686 whole entry, looked up): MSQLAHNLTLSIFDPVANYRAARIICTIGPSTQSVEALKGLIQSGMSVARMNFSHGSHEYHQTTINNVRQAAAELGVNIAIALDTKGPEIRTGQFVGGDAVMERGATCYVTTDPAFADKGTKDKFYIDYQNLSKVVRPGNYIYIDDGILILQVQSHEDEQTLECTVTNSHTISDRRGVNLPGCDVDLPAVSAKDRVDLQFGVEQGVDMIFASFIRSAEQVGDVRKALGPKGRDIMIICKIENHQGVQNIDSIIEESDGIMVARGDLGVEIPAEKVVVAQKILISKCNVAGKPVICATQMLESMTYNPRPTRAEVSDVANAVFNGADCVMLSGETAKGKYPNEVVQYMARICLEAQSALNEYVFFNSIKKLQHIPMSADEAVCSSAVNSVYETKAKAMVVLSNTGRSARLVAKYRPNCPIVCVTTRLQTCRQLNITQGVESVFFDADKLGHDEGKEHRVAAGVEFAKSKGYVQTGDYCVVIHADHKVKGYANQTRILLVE
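qHTS format; LmPK 0.1 nM; substrates PEP 0.5 mM and ADP 0.1 mM. One-hour room-temperature incubation, then coupled luciferase luminescence; 0.5 nM enzyme wells mark activation.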
A number is an active result; - = inactive; ? = inconclusive; . = no result given; ! = not confirmed by another sample; [ ] = another dose, or the depositor's remark. Hits are enriched below; roughly 22% of the tested compounds scored in any of these assays. Unless noted, calls follow the shape of the dose curve; as a rule, active = well fitted inhibition curve with a large enough effect; inconclusive = small, poorly fitted or top-dose-only effect, or another doubt; inactive = no such curve, though single readings can be large or run the other way.

SMILES | Pf growth 96h | Pf growth 48h | Shiga toxin inh | Cycloheximide cs | LmPK inh
CC(=O)c1cnc2c(-c3ccc(Cl)cc3)c(C)nn2c1C | - | - | - | - | -
CCOc1ccccc1NC(=O)Cn1c(=O)n(-c2ccccc2)c(=O)c2oc3ccccc3c21 | - | - | - | - | -
CCn1c(SCC(=O)Nc2cccc(OC)c2)nc2c(c1=O)SCC2 | ? | - | . | . | .
O=S(=O)(NC1CCN(S(=O)(=O)c2c(F)cccc2F)CC1)c1ccc2c(c1)OCCO2 | . | . | - | - | .
CC(C)N(C)Cc1nnnn1CC(=O)N(C)Cc1ccc(F)cc1 | ? | - | - | - | -
Cc1cc(=O)n(-c2ccccc2)n1-c1ccccc1 | - | - | - | - | -
O=C(Nc1c2c(nn1-c1ccccc1)CS(=O)(=O)C2)c1ccccc1Br | - | - | - | - | -
CC(C)(C)c1nn(-c2ccccc2)c2[nH]c(=O)c(CNCc3ccco3)cc12 | ? | ? | - | - | -
CCOc1ccc(C2CC(=O)NC(SC)=C2C#N)cc1 (configuration not stated) | - | . | - | - | -
C=CCn1c(O)c(C=Nc2ccccc2)sc1=S | ? | - | 64 | 28 | -
O=C(CNC(=O)[C@@H]1Cc2ccccc2CN1)NC1CCCC1 | ? | ? | - | 24.3 | -
COc1cc(NC(=O)c2ccccc2Cl)ccc1NC(=O)c1ccco1 | - | - | - | 41 | -
Cn1nc(C(=O)Nc2nc3ccc(S(C)(=O)=O)cc3s2)ccc1=O | . | - | - | - | ?
O=C(CSc1nc2ccccc2c(=O)n1CC1CCCO1)NCCc1ccccc1 (configuration not stated) | ? | - | - | - | -
COC(=O)c1ccc(N2CCN(C)CC2)c(NC(=O)c2ccc(-c3ccc(Cl)cc3)o2)c1 | ? | ? | - | - | -
O=C(NC(=S)N1CCCc2ccccc21)c1ccc(Br)cc1 | ? | - | - | 21.8 | -
O=C(Nc1ccncc1)Nc1cccc(C(F)(F)F)c1 | ? | ? | - | - | -
COc1ccccc1-n1c(C)c(C(=O)O)c2cc(OC)c3ccccc3c21 | - | - | - | - | -
O=C(CC(Nc1ccc(F)cc1)C(=O)OCC(=O)c1cccs1)c1ccccc1 (configuration not stated) | - | - | - | 16 | -
CC1CCC(=O)N(CCSc2ccccc2)CC1 (configuration not stated) | - | - | 36.8 | 25.0 | -
Cc1c(C)n2c(SCC(=O)N3CCN(c4ccccc4)CC3)nnc2[nH]c1=O | ? | 3.3µM | . | . | .
COc1ccc(CCNC(=O)c2ccc(Cl)cc2)cc1 | ? | . | - | - | -
CCOC(=O)CC1C(=O)NCCN1Cc1cccs1 (configuration not stated) | - | - | - | - | -
CC(C)NC(=O)c1ccc(-c2cccc(C(F)(F)F)c2)o1 | ? | - | - | - | -
CC1=CCC(/C=N\Nc2nnc3c(n2)[nH]c2ccccc23)CC1 (configuration not stated) | ? | - | 55 | 76 | -
SMILES | Pf growth 96h | Pf growth 48h | Shiga toxin inh | Cycloheximide cs | LmPK inh
CSc1cccc(NC(=O)c2cnccn2)c1 | . | - | - | 30.7 | -
Cc1c(C(=O)N(C)C2CC(C)(C)NC(C)(C)C2)oc2c(F)cccc12 | ? | - | - | - | -
CCOC(=O)c1c(C)[nH]c(N=Nc2ccccc2C)c1C | . | - | 80.6 | 38.1 | -
COc1cccc(C(=O)Nc2c[nH]c(=O)[nH]c2=O)c1 | - | - | - | - | -
CN(C(=O)c1ccccc1Cl)C1CCCCC1 | . | - | - | 13.4 | -
CCOc1ccc(C2C(C(=O)OC)=CN(CCOC)C=C2C(=O)OC)cc1 | ? | ? | - | - | -
COC(=O)c1[nH]c2ccccc2c1NC(=O)CN1CCC(C(N)=O)(N2CCCCC2)CC1 | . | 13µM | - | - | -
COc1ccc(OC)c(-c2nnc3n2N=C(c2ccc(OC)c(OC)c2)CS3)c1 | 3.3µM | 5.9µM | - | - | .
CSc1nc2ccc3nc(NC(=O)c4cccs4)sc3c2s1 | ? | - | 51 | 43 | -
O=C(CN1CCc2cc3c(cc2C1)OCCCO3)Nc1c(F)cccc1F | ? | - | - | - | -
CC(C)NC(=S)Nc1ccc(Oc2ccccc2)cc1 | - | - | 28.9 | - | -
COc1ccc(CNc2ccc(C(=O)O)cc2)cc1 | . | - | 44 | 26 | -
COc1cccc(-c2nnc(SCc3cccnc3)o2)c1 | . | - | 97.7 | 66.9 | -
C/C(=N\Nc1cccc2cccnc12)c1ccc[nH]1 | - | - | 75 | 40 | -
CCc1ccccc1-n1nnnc1SCC(=O)Nc1ccc(N2CCN(C)CC2)cc1 | ? | 15µM | - | - | -
CN1C[C@H](CNC(=O)OCc2ccccc2)C[C@@H]2c3cccc4c3c(cn4C)C[C@H]21 | 2.94µM! | 10.4µM | - | - | -
O=S(=O)(Nc1nc2ccccc2nc1Nc1ccc2c(c1)OCO2)c1ccc(F)cc1 | - | - | - | - | -
O=C(CSc1ccc(S(=O)(=O)N2CCOCC2)cn1)Nc1ccc(F)c(F)c1 | ? | - | . | . | .
CC(=O)N1CCc2cc(S(=O)(=O)CCC(=O)Nc3ccc(Cl)cc3F)ccc21 | ? | - | - | - | -
O=C(NCCSc1ccccc1)c1cncc(Br)c1 | - | . | - | 33 | -
COc1ccc(NC(=O)c2ccccc2NS(C)(=O)=O)cc1OC | - | - | - | - | -
Fc1ccc2nc(Nc3ccccc3)sc2c1 | - | - | 118 | 36 | -
CCOc1ccc(C(=S)N2CCCC2)cc1 | ? | - | 88 | 14 | -
C#CCn1cc(/C=C2\NC(=O)NC2=O)c2ccccc21 | - | - | - | - | -
Cc1ccc2c(c1)N(C(=O)CCC(=O)NCCCN1CCN(C)CC1)CC(C)O2 (configuration not stated) | - | - | - | - | -
SMILES | Pf growth 96h | Pf growth 48h | Shiga toxin inh | Cycloheximide cs | LmPK inh
C/C(N)=C(/C#N)C(=O)CSc1nnnn1-c1ccc(C)cc1 | ? | - | - | 36 | -
C=CCOc1cccc(/C=N/NC(=O)CN2CCCCC2)c1 | - | - | - | - | -
CC(C)CC(COCc1ccc(Cl)cc1)N1CCN(C(=O)c2cccc(C(F)(F)F)c2)CCC1=O (configuration not stated) | ? | ? | - | - | -
O=C(COc1ccc(S(=O)(=O)N2CCCC2)cc1)Nc1ccc(F)cc1 | - | ? | - | - | -
CC(C)(C)c1ccc(S(=O)(=O)N2CCN(C(=O)C3=COCCO3)CC2)cc1 | 13µM | ? | . | . | .
Cc1ccsc1C(=O)Nc1cccc(-n2cnnn2)c1 | - | - | - | - | -
CCCCNC(=O)CCn1c(=O)c2ccccc2n(Cc2ccc(Cl)cc2)c1=O | - | - | - | - | -
O=C(Nc1cccc(Cl)c1)c1ccncc1 | - | - | - | - | -

Source: PubChem BioAssay
